Measurements taken from PubChem BioAssay (Tox21).
Records with an inconclusive call do not appear. Active and inactive are the calls of the source. Unless noted, calls follow the shape of the full dose curve.

Test system: not listed separately
Assay: qHTS assay to identify small molecule agonists of the TGF-beta/Smad signaling pathway (AID 1346859; active = well fitted activation curve with a large enough effect in the signal ratio in the repeat runs, not every such curve was filed as active; the % refers to the signal ratio)
Details: SBE-bla HEK293T, TGF-beta/Smad beta-lactamase reporter, 5 h; series mostly up to 76.8 µM; activation: at the top concentration
How it was run: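 Smad-responsive beta-lactamase reporter cells (HEK 293T) received compounds from DMSO stocks after overnight attachment, were incubated 5 hr, then treated 2 hr with FRET substrate before dual-emission fluorescence measurement (405 nm excitation).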
% is scaled to controls: 0 for no effect and ±100 for the full control effect.

Row | Structure (SMILES) | activation
1 | C[C@@H](O)C(=O)O | 1.8% (inactive)
2 | CC1c2ccccc2CN1NC(=O)c1ccc(Cl)c(S(N)(=O)=O)c1 (stereo not given) | -0.857% [at 35.3 µM] (inactive)
3 | O=C1CCC(=O)N1Cl | -1.63% (inactive)
4 | C/C(CC(C)C)=N\O | -3.09% (inactive)
5 | CCC(C)C(=O)OCCc1ccccc1 (stereo not given) | 5.36% (inactive)
6 | CC(=O)CCC1=C(C)CCCC1(C)C | -0.0873% (inactive)
7 | CCOc1ccccc1OCC1CNCCO1 (stereo not given) | -1.52% [at 35.3 µM] (inactive)
8 | COC(=O)c1cccc(Cl)c1 | -1.32% (inactive)
9 | Cc1ccc2c(c1)C(=O)c1ccccc1C2=O | -1.36% (inactive)
10 | C=C(C)c1cccc(C(C)(C)N=C=O)c1 | -0.437% (inactive)
11 | Cc1cc(C)c(C(=O)O)c(C)c1 | 2.29% (inactive)
12 | CCCSSCCC | -0.652% (inactive)
13 | CC1(C)Cc2cccc(N)c2O1 | 0.989% (inactive)
14 | C=CCN1C[C@H](C(=O)N(CCCN(C)C)C(=O)NCC)C[C@@H]2c3cccc4[nH]cc(c34)C[C@H]21 | 3.37% [at 35.3 µM] (inactive)
15 | O=C[O][Al]([O]C=O)[O]C=O | 0.256% (inactive)
16 | CC1CC(=O)CC(C)(C)C1 (stereo not given) | 1.22% (inactive)
17 | CC(C)Nc1ccccc1 | 0.147% (inactive)
18 | CCCCCCCCCCCCCCC(=O)NC(CO)CCCCCCCCCCCCCC (stereo not given) | -0.238% (inactive)

Row | Structure (SMILES) | activation
19 | CN(C)CCCCl | -5.72% (inactive)
20 | C[C@H]1[C@@H](c2ccccc2)NC(=O)N1C | -4.14% (inactive)
21 | CC(=O)OC1CCCCC1C(C)(C)C (stereo not given) | -1.4% (inactive)
22 | O=C(O)[C@H](O)c1ccccc1 | 0.46% [at 35.3 µM] (inactive)
23 | COC(=O)CCCCC(=O)O | 1.67% (inactive)
24 | C=CCSSCCC | 0% (inactive)
25 | CO/N=C(/C(=O)N[C@@H]1C(=O)N2C(C(=O)[O-])=C(C[n+]3ccn4ncccc43)CS[C@H]12)c1nsc(N)n1 | -1.12% [at 35.3 µM] (inactive)
26 | CC12CCC(C1)C(C)(C)C2O (stereo not given) | 7.23% (inactive)
27 | C/C=C(\C)C(C)=O | 0.602% (inactive)
28 | CN(C)CCN(C)CCO | -0.983% (inactive)
29 | C[C@]12CCC(=O)C=C1CC[C@H]1[C@@H]3CC[C@](O)(C(=O)CO)[C@@]3(C)C[C@H](O)[C@@]12F | 2.75% [at 35.3 µM] (inactive)
30 | CC1OCCC1=O (stereo not given) | 3.5% (inactive)
31 | CCCC(=O)OC/C=C(\C)CCC=C(C)C | 0.339% (inactive)
32 | C=CCCCCCCCCC(=O)OCCCC | -0.294% (inactive)
33 | CN1C[C@@H]2C[C@H]1CN2c1cc2c(cc1F)c(=O)c(C(=O)O)cn2C1CC1 | 0.101% [at 15.8 µM] (inactive)
34 | CCC/C=C(\C=O)CC | -0.931% (inactive)
35 | CC1(C)CC(OC(=O)CCCCCCCCC(=O)OC2CC(C)(C)NC(C)(C)C2)CC(C)(C)N1 | 0.453% [at 15.8 µM] (inactive)

Target: Thyrotropin-releasing hormone receptor (Homo sapiens) (UniProt P34981)
Sequence (P34981 whole entry, looked up): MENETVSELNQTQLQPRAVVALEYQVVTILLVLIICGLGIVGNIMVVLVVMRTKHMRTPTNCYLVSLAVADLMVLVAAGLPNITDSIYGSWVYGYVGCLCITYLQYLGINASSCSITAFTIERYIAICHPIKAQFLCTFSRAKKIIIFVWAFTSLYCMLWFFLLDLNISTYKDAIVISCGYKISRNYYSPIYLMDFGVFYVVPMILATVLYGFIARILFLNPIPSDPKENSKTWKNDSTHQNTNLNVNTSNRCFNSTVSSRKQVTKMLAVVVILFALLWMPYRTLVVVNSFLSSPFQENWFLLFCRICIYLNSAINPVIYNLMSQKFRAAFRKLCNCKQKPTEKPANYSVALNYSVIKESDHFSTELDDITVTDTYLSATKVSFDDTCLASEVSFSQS
Assay: qHTS assay to identify small molecule antagonists of the thyrotropin-releasing hormone receptor (TRHR) signaling pathway (AID 1346877; active = well fitted inhibition curve with a large enough effect in the repeat runs, not every such curve was filed as active)
Details: TRHR-HEK293, TRH-induced calcium fluorescence, antagonist mode; series mostly up to 51.3 µM; activity, negative = inhibition: at the top concentration
How it was run: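 In this cell-based calcium flux format, HEK293 cells expressing TRHR received test compound for 5 min before the agonist TRH (1 nM final). Dye loading lasted 2 h at 37 °C.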

Row | Structure (SMILES) | activity, negative = inhibition
36 | C[C@@H](O)C(=O)O | -3.03% (inactive)
37 | CC1c2ccccc2CN1NC(=O)c1ccc(Cl)c(S(N)(=O)=O)c1 (stereo not given) | -1.31% [at 23.6 µM] (inactive)
38 | C/C(CC(C)C)=N\O | 1.33% (inactive)
39 | CCC(C)C(=O)OCCc1ccccc1 (stereo not given) | 0.2% (inactive)
40 | CC(=O)CCC1=C(C)CCCC1(C)C | -3.49% (inactive)
41 | CCOc1ccccc1OCC1CNCCO1 (stereo not given) | -2.61% [at 23.6 µM] (inactive)
42 | COC(=O)c1cccc(Cl)c1 | -3.28% (inactive)
43 | Cc1ccc2c(c1)C(=O)c1ccccc1C2=O | 2.81% (inactive)
44 | Cc1cc(C)c(C(=O)O)c(C)c1 | 3.44% (inactive)
45 | CCCSSCCC | 3.16% (inactive)
46 | CC1(C)Cc2cccc(N)c2O1 | 6.25% (inactive)
47 | C=CCN1C[C@H](C(=O)N(CCCN(C)C)C(=O)NCC)C[C@@H]2c3cccc4[nH]cc(c34)C[C@H]21 | -5.56% [at 23.6 µM] (inactive)
48 | O=C[O][Al]([O]C=O)[O]C=O | 4.9% (inactive)
49 | CC(C)Nc1ccccc1 | 2.18% (inactive)
50 | CCCCCCCCCCCCCCC(=O)NC(CO)CCCCCCCCCCCCCC (stereo not given) | 0.293% (inactive)
51 | CN(C)CCCCl | 2.66% (inactive)
52 | C[C@H]1[C@@H](c2ccccc2)NC(=O)N1C | 2.37% (inactive)
53 | CC(=O)OC1CCCCC1C(C)(C)C (stereo not given) | -6% (inactive)
54 | O=C(O)[C@H](O)c1ccccc1 | -3.5% [at 23.6 µM] (inactive)
55 | C=CCSSCCC | -0.159% (inactive)
56 | CC12CCC(C1)C(C)(C)C2O (stereo not given) | -0.758% (inactive)
57 | C/C=C(\C)C(C)=O | -7.11% (inactive)
58 | C[C@]12CCC(=O)C=C1CC[C@H]1[C@@H]3CC[C@](O)(C(=O)CO)[C@@]3(C)C[C@H](O)[C@@]12F | -3.63% [at 23.6 µM] (inactive)
59 | CC1OCCC1=O (stereo not given) | 1.81% (inactive)
60 | C=CCCCCCCCCC(=O)OCCCC | -0.618% (inactive)
61 | CN1C[C@@H]2C[C@H]1CN2c1cc2c(cc1F)c(=O)c(C(=O)O)cn2C1CC1 | 1.83% [at 10.5 µM] (inactive)
62 | CCC/C=C(\C=O)CC | 1.17% (inactive)
63 | CC1(C)CC(OC(=O)CCCCCCCCC(=O)OC2CC(C)(C)NC(C)(C)C2)CC(C)(C)N1 | 0.698% [at 10.5 µM] (inactive)
64 | O=C1OCCO1 | -3.4% (inactive)
65 | CC1CCc2c(N3CCC(O)CC3)c(F)cc3c(=O)c(C(=O)O)cn1c23 (stereo not given) | -3.64% [at 23.6 µM] (inactive)

Target: Thyrotropin-releasing hormone receptor (Homo sapiens) (UniProt P34981)
Assay: qHTS assay to identify small molecule agonists of the thyrotropin-releasing hormone receptor (TRHR) signaling pathway (AID 1346891)
Details: TRHR-HEK293 calcium fluorescence, agonist mode; series mostly up to 57.6 µM; activation: at the top concentration
How it was run: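 Agonist-mode calcium mobilisation screen: TRHR-transfected HEK293 cells cultured overnight (18 h), dye-loaded for 2 h at 37 °C, exposed to compounds, and monitored by fluorescence for 3 min.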

Row | Structure (SMILES) | activation
66 | C[C@@H](O)C(=O)O | -0.361% (inactive)
67 | CC1c2ccccc2CN1NC(=O)c1ccc(Cl)c(S(N)(=O)=O)c1 (stereo not given) | 0.238% [at 26.5 µM] (inactive)
68 | C/C(CC(C)C)=N\O | -0.322% (inactive)
69 | CCC(C)C(=O)OCCc1ccccc1 (stereo not given) | 0.101% (inactive)
70 | CC(=O)CCC1=C(C)CCCC1(C)C | 0.224% (inactive)
71 | CCOc1ccccc1OCC1CNCCO1 (stereo not given) | -0.136% [at 26.5 µM] (inactive)
72 | COC(=O)c1cccc(Cl)c1 | -0.413% (inactive)
73 | Cc1ccc2c(c1)C(=O)c1ccccc1C2=O | 1.4% (inactive)
74 | Cc1cc(C)c(C(=O)O)c(C)c1 | 0.0461% (inactive)
75 | CCCSSCCC | -0.0485% (inactive)
76 | CC1(C)Cc2cccc(N)c2O1 | -0.422% (inactive)
77 | C=CCN1C[C@H](C(=O)N(CCCN(C)C)C(=O)NCC)C[C@@H]2c3cccc4[nH]cc(c34)C[C@H]21 | 0.726% [at 26.5 µM] (inactive)
78 | O=C[O][Al]([O]C=O)[O]C=O | -0.625% (inactive)
79 | CC(C)Nc1ccccc1 | -0.243% (inactive)
80 | CCCCCCCCCCCCCCC(=O)NC(CO)CCCCCCCCCCCCCC (stereo not given) | -0.0618% (inactive)
81 | CN(C)CCCCl | 0.352% (inactive)
82 | C[C@H]1[C@@H](c2ccccc2)NC(=O)N1C | 2.1% (inactive)
83 | CC(=O)OC1CCCCC1C(C)(C)C (stereo not given) | -0.0726% (inactive)
84 | O=C(O)[C@H](O)c1ccccc1 | -0.0485% [at 26.5 µM] (inactive)
85 | C=CCSSCCC | -0.0109% (inactive)
86 | CC12CCC(C1)C(C)(C)C2O (stereo not given) | -0.0987% (inactive)
87 | C/C=C(\C)C(C)=O | -0.4% (inactive)
88 | C[C@]12CCC(=O)C=C1CC[C@H]1[C@@H]3CC[C@](O)(C(=O)CO)[C@@]3(C)C[C@H](O)[C@@]12F | -0.492% [at 26.5 µM] (inactive)
89 | CC1OCCC1=O (stereo not given) | 0.029% (inactive)
90 | C=CCCCCCCCCC(=O)OCCCC | -0.103% (inactive)
91 | CN1C[C@@H]2C[C@H]1CN2c1cc2c(cc1F)c(=O)c(C(=O)O)cn2C1CC1 | -1.22% [at 11.8 µM] (inactive)
92 | CCC/C=C(\C=O)CC | -0.512% (inactive)
93 | CC1(C)CC(OC(=O)CCCCCCCCC(=O)OC2CC(C)(C)NC(C)(C)C2)CC(C)(C)N1 | 0.325% [at 11.8 µM] (inactive)
94 | O=C1OCCO1 | -0.239% (inactive)
95 | CC1CCc2c(N3CCC(O)CC3)c(F)cc3c(=O)c(C(=O)O)cn1c23 (stereo not given) | -0.388% [at 26.5 µM] (inactive)
